The text below walks through data of PubChem BioAssay (NCATS).

SMILES strings stand for the structures. Inconclusive results are not listed. Activity calls are given as the source filed them. Calls come from the whole dose curve; as a rule, active = well fitted inhibition curve with a large enough effect; inconclusive = small, poorly fitted or top-dose-only effect; inactive = flat fitted curve, though single readings scatter.

Sequence of Lysine-specific demethylase 5B (Homo sapiens) (Q9UGL1 whole entry, looked up): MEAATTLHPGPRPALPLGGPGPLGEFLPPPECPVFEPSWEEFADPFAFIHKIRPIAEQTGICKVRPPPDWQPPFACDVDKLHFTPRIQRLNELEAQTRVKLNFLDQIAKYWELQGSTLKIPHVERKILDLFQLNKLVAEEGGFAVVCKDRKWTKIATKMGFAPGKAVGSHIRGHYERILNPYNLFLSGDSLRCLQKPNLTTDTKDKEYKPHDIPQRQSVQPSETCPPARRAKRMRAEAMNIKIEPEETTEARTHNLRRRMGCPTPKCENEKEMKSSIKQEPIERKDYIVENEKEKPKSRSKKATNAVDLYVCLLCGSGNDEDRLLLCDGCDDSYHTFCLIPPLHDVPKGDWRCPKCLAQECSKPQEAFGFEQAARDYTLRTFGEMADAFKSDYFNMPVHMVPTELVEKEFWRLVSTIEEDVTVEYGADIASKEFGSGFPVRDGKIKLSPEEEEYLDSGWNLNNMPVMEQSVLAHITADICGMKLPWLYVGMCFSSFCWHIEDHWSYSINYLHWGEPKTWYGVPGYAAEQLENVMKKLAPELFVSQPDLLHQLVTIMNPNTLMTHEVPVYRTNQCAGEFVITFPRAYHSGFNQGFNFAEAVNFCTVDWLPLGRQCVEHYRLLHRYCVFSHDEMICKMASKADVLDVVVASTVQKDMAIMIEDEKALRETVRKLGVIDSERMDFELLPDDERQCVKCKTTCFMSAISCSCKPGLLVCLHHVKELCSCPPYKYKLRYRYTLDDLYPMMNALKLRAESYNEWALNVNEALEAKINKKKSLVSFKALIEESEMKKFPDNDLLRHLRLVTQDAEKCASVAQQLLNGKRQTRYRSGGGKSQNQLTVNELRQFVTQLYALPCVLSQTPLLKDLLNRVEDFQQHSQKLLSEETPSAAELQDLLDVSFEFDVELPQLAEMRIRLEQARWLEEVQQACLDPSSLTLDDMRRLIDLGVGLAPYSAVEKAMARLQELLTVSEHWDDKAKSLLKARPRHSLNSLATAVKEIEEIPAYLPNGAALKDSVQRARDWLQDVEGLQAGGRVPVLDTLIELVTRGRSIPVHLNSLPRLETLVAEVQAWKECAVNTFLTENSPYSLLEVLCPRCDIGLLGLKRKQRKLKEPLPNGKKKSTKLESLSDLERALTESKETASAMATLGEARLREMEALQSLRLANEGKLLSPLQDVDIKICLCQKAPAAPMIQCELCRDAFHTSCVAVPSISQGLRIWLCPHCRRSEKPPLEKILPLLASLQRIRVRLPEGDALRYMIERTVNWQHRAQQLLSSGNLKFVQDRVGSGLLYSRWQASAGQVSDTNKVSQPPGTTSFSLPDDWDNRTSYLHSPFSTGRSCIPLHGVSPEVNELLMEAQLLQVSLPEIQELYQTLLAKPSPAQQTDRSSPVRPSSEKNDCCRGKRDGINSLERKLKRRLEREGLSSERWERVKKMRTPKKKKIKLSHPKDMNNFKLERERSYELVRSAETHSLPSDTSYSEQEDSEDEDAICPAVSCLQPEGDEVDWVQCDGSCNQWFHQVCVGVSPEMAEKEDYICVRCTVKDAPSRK

The experiment addresses Lysine-specific demethylase 5B (Homo sapiens) (UniProt Q9UGL1). In words: Optimization screen for KDM5B Histone Demethylases FDH coupled qHTS against the LOPAC library (AID 1347166). Note: 0% is about no effect. Particulars: KDM5B demethylation, FDH-coupled NADH fluorescence (FDH is formaldehyde dehydrogenase); at 57.5 µM (top of the series). In short, it runs like this: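 KDM5BDeltaAP (200nM final) preincubated 10 min with compound, then 12.5uM H3K4Me3, 25uM a-ketoglutarate, ascorbate, Fe(II), NAD+ and FDH added; 50mM HEPES pH 7.5, 0.01% Tween-20. NADH fluorescence (340/450 nm) change over 30 min, room temperature.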
(In general: In qHTS, concentration-response curves come from the screen itself.)
For `C[C@@]1(C2CCCC2)Cc2cc(OCC(=O)O)c(Cl)c(Cl)c2C1=O`, the activity, negative = inhibition was -5.03% (inactive). In the case of `O=c1ccn([C@@H]2O[C@H](COP(=O)(O)OP(=O)(O)O)[C@@H](O)[C@H]2O)c(=O)[nH]1`, the activity, negative = inhibition is -0.701% (inactive). On to `Cn1c(=O)[nH]c2ncn(C)c2c1=O`, for which the activity, negative = inhibition is -3.98% (inactive). With `NCCCNCCCCNCCCN`, the activity, negative = inhibition is -4.41% (inactive). For the compound `O=C(O)c1cccnc1C(=O)O`, the activity, negative = inhibition is 6.25% (inactive). For `CC(=O)N[C@@H](Cc1c[nH]c2ccccc12)C(=O)OCc1cc(C(F)(F)F)cc(C(F)(F)F)c1`, the activity, negative = inhibition is -9.61% (inactive).

With `O=C(O)C1=CCCN(CCON=C(c2ccccc2)c2ccccc2)C1`, the activity, negative = inhibition is 1.04% (inactive). As to `NCCNS(=O)(=O)c1cccc2c(Cl)cccc12`, the activity, negative = inhibition was -9.52% (inactive). For `CCCN(CCc1ccccc1)C1CCc2c(O)cccc2C1` (stereo not given), the activity, negative = inhibition was -0.152% (inactive). Next, `CCn1c(=O)[nH]c2cc(Cl)c(Cl)cc21`: -0.178% (inactive); `c1ccc(C(NCc2cccnc2)(c2ccccc2)c2ccccc2)cc1`: -13.8% (inactive); `NCCCCN=C(N)N`: -1.42% (inactive). As for `NCCS(=O)O`, the figure is -4.01% (inactive); as for `Nc1ccc(CCNc2ncnc3c2ncn3C2OC(CO)C(O)C2O)cc1` (stereo not given), -7.72% (inactive); as for `Nc1ncnc2c1ncn2C1CCCO1` (stereo not given), -7.06% (inactive). As for `COc1ccc(CCN(C)CCc2ccc(OC)c(OC)c2)cc1OC`, the activity, negative = inhibition was 3.09% (inactive). In the case of `COc1ccc(NC(=O)c2ccc(-c3ccc(-c4noc(C)n4)cc3C)cc2)cc1N1CCN(C)CC1`, the activity, negative = inhibition was -1.51% (inactive). `NC(N)=NC(N)=Nc1ccccc1`: the activity, negative = inhibition is -3.27% (inactive).

For `Cn1cc(C(=O)OCC2CCN(CCNS(C)(=O)=O)CC2)c2ccccc21`, the activity, negative = inhibition is -6.85% (inactive). As for `CN[C@H](CC(=O)O)C(=O)O`, the figure is -14.8% (inactive). As to `CCCn1c(=O)c2c(ncn2C)n(CCC)c1=O`, the activity, negative = inhibition is -2.62% (inactive). For `CC(N)(C(=O)O)c1ccc(C(=O)O)cc1` (stereo not given), the activity, negative = inhibition was -6.58% (inactive).

Regarding `O=[N+]([O-])c1cccc2cn[nH]c12`, the activity, negative = inhibition was -3.93% (inactive).

For `N[C@H](C(=O)O)[C@H]1C[C@@H]1C(=O)O`, the activity, negative = inhibition was -7.37% (inactive). For the compound `N[C@H](C(=O)O)c1cc(O)cc(O)c1`, the activity, negative = inhibition is -24% (inactive). Next, `C#CCn1c(=O)c2c(ncn2C)n(C)c1=O`: -2.26% (inactive); `CCCCCCCCCCCCCCCCCCOC[C@H](COP(=O)([O-])OCC[N+](C)(C)C)OC`: 1.42% (inactive).

`CC[N+](CC)(CC)CC(=O)Nc1c(C)cccc1C`: the activity, negative = inhibition was -1.53% (inactive).

In the case of `N#Cc1cc2nc(O)c(O)nc2cc1[N+](=O)[O-]`, the activity, negative = inhibition was -14.6% (inactive). As for `CCCCCCCCCCC(C)(C)C(=O)Nc1c(OC)cc(OC)cc1OC`, the figure is -22.8% (inactive); as for `CCCCCCCCCCC/C=C\C(C)(C)/C=C\CCCC(=O)O`, -18.4% (inactive). Next, `CC(C)(CO)Cc1cc(C(C)(C)C)c(O)c(C(C)(C)C)c1`: -8.2% (inactive); `N[C@H](C(=O)O)[C@H](O)C(=O)O`: -0.47% (inactive). As to `NC/C=C\C(=O)O`, the activity, negative = inhibition was 3.97% (inactive).

As for `CCN(CC)CCOC(=O)c1cc(Cl)c(N)cc1OC`, the activity, negative = inhibition was -9.27% (inactive). With `CCCCCC[C@@H]([C@@H](C)O)n1cnc2c(N)ncnc21`, the activity, negative = inhibition was -6.57% (inactive). Next, `N=C(N)SCCc1cnc[nH]1`: -14.3% (inactive). Take `CC1CNCCN1S(=O)(=O)c1cccc2cnccc12` (stereo not given): the activity, negative = inhibition is -12.8% (inactive).

On to `CCCCCCC(=O)OC1CC(C)(C)NC(C)(C)C1`, for which the activity, negative = inhibition is -0.896% (inactive).

`CC[C@H](NC(=O)c1c(C)c(-c2ccccc2)nc2ccccc12)c1ccccc1`: the activity, negative = inhibition is -4.22% (inactive).
